Rows were chosen to be rich in hits. Some 17% of all compounds tested hit in one or more screens of this group.
ClpP mod: qHTS Assay for Activators of ClpP; ATP-dependent Clp protease proteolytic subunit (Bacillus subtilis (strain 168)), P80244; purified B. subtilis ClpP, FRET peptide cleavage, 20 min; Potency, µM (titrated, usually from 57.5 µM), for inactives: at the highest dose activity change, negative = active; actives 1.9% (n = 340,000); AID 651965, 2013; active = well fitted falling curve with a large enough effect; inconclusive = small, poorly fitted or top-dose-only effect; inactive = no such curve, though single readings can be large or run the other way; note: the source files actives as falling curves though it sought activators and does not explain the sign; nearly all actives have a fitted effect of over 65% in size
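Purified B. subtilis ClpP, 10 microg/mL final in Tris/HCl pH8 with KCl, BSA, glycerol and Tween-20, cleaved an Abz/nitrotyrosine-quenched decapeptide. Fluorescence (ex 320, em 430) was read at 0 and 20 min at room temperature. Delta was normalized to 5.8 microM ADEP and DMSO/no-enzyme controls.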
DT40 TDP1 no CPT: qHTS for Inhibitors of human tyrosyl-DNA phosphodiesterase 1 (TDP1): qHTS in cells in absence of CPT | actives 15% (n = 420,000) | Potency, µM (highest dose often 46.2 µM), without a hit: top-dose activity change, negative = growth inhibition, most hits filed as inhibitors | DT40 Tdp1-/- hTDP1 cells, no CPT, ATP luminescence, 48 h; note: % is set by controls: 0 for no effect and ±100 for the full control effect; nearly all actives have a fitted effect of over 55% in size
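Growth kinetics read by CellTiter-Glo luminescence after ≥48 hr at 37 °C. Cells: DT40 Tdp1-/- stably carrying human TDP1, 400 per well, compound exposure in the absence of CPT (DMSO vehicle).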
TDP1 block: inhibitors of human tyrosyl-DNA phosphodiesterase TDP1; recombinant TDP1, AlphaScreen DNA substrate cleavage; Q9NUW8; actives 0.28% (n = 350,000); AID 485290; Potency, µM (doses to about 130 µM), inactives show at the top dose activity change, negative = inhibition, usual class: inhibitors; note: % is set by controls: 0 for no effect and ±100 for the full control effect; nearly all actives have a fitted effect of over 40% in size
Target sequence (Q9NUW8 whole entry, looked up): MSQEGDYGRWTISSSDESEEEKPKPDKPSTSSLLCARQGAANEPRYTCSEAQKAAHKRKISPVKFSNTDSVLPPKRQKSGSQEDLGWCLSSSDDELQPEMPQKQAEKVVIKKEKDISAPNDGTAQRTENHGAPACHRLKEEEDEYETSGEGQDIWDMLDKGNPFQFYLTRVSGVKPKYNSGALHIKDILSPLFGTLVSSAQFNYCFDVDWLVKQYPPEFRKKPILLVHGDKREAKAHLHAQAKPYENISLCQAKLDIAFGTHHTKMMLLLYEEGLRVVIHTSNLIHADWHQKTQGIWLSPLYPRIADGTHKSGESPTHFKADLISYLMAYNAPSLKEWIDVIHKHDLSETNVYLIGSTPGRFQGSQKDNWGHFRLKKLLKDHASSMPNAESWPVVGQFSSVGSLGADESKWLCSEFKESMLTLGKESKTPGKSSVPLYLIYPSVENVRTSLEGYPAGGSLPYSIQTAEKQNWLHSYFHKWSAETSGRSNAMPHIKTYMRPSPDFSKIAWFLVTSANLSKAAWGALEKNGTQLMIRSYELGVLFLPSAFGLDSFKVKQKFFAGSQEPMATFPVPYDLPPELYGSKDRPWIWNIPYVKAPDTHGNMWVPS
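AlphaScreen read-out: signal falls as enzyme removes the 3' tyrosine-FITC from a 5'-biotinylated DNA oligo (15 nM, 5 min, RT). Enzyme was E. coli-made recombinant Tdp1 at 1 nM, exposed to compound for 15 min beforehand; beads 10 ug/ml, 10 min.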
DT40 TDP1 CPT: growth inhibition of DT40 Tdp1-/-;hTDP1 cells with camptothecin (screen for TDP1 inhibitors); chicken DT40 Tdp1-/-;hTDP1 cells + 20 nM CPT, ATP luminescence, 48 h; AID 686979; actives 12% (n = 420,000); Potency, µM (highest dose often 46.2 µM), inactives show top-dose activity change, negative = growth inhibition, hits mostly inhibitors; note: % is set by controls: 0 for no effect and ±100 for the full control effect; nearly all actives have a fitted effect of over 55% in size
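Cell growth measured by CellTiter-Glo luminescence after a minimum 48 h, 37 C compound exposure with 20 nM CPT in Tdp1-knockout DT40 cells stably expressing hTDP1, seeded 400/well; qHTS titration format.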
Active calls of the source: *; [ ] = remark or other dose. Unless noted, calls come from the whole dose curve; as a rule, active = well fitted curve in the direction sought with a large enough effect; inconclusive = small, poorly fitted or top-dose-only effect, or another doubt; inactive = no such curve, though single readings can be large; an effect the other way counts as inactive or inconclusive. Potency is the fitted concentration of half-maximal effect.

How did Cc1ccc(S(=O)(=O)N(C)C[C@@H]2Oc3ccc(NC(=O)Nc4cccc5ccccc45)cc3C(=O)N([C@H](C)CO)C[C@H]2C)cc1 do in these assays?
ClpP mod: -25%; DT40 TDP1 no CPT: 23µM*; TDP1 block: 1%; DT40 TDP1 CPT: inconclusive

Results for CCn1c(=O)c2cc(C(=O)NCC(OC)OC)sc2c2ccccc21 ?
ClpP mod: 4%; DT40 TDP1 no CPT: inconclusive; DT40 TDP1 CPT: inconclusive

What do the screens show for `CCC(=O)N1Cc2cc(C(=O)Nc3nccs3)nc(-c3cccc(-c4ccccc4OC)c3)c2[C@@H]1CCO`?
ClpP mod: -10%; DT40 TDP1 no CPT: 4.6µM*; DT40 TDP1 CPT: 4.6µM*

What do the screens show for `CCOc1cc(-c2ccccc2)nc2c1CN(S(=O)(=O)c1ccc(C)cc1)C(c1cccc(Cl)c1)C2` (centres undefined)?
ClpP mod: 1%; DT40 TDP1 no CPT: 9.2µM*; DT40 TDP1 CPT: inconclusive

How did O=C(c1ccc(Cl)c([N+](=O)[O-])c1)N1CCN(c2ccccn2)CC1 do in these assays?
ClpP mod: -3%; DT40 TDP1 no CPT: inconclusive; TDP1 block: 1%; DT40 TDP1 CPT: -10%

Results for NC(c1csc(Nc2ccc(C(=O)NCCO)cc2)n1)C1CCCCC1 (centres undefined) ?
ClpP mod: inconclusive; DT40 TDP1 no CPT: 6.5µM*; DT40 TDP1 CPT: 10µM*

How did O=C(Nc1ccc(Cl)c(C(F)(F)F)c1)C1CCN(S(=O)(=O)c2cccc3nonc23)CC1 do in these assays?
ClpP mod: 2%; DT40 TDP1 no CPT: 5.2µM*; TDP1 block: 5%; DT40 TDP1 CPT: 13µM*

Results for O=C(COC(=O)/C=C/c1ccccc1)NC1CCCC1 ?
ClpP mod: -2%; DT40 TDP1 no CPT: -26%; TDP1 block: 0%; DT40 TDP1 CPT: -15%

Results for O=C(CSc1nc(-c2ccccc2)[nH]c1-c1ccccc1)Nc1ccc2c(c1)OCO2 ?
ClpP mod: -14%; DT40 TDP1 no CPT: 15µM*; TDP1 block: 10%; DT40 TDP1 CPT: 21µM*

What do the screens show for `COc1ccc(OC)c(-c2ccnc(-n3ncc(C(=O)N(C)CCc4ccccn4)c3C)n2)c1`?
DT40 TDP1 no CPT: -13%; DT40 TDP1 CPT: -10%[9.04 µM]

What do the screens show for `CSc1nc(C)cc(OCC(=O)N/N=C/c2ccccc2O)n1`?
ClpP mod: -6%; DT40 TDP1 no CPT: inconclusive; TDP1 block: 4%; DT40 TDP1 CPT: 2.9µM*

What do the screens show for `O=S1(=O)N[C@@H](Cc2ccccc2)COc2cc(Br)ccc21`?
ClpP mod: 3%; DT40 TDP1 no CPT: -16%; DT40 TDP1 CPT: 0%

What do the screens show for `COc1cc(NC(=O)c2cccc(COCC(F)(F)C(F)F)c2)cc(OC)c1OC`?
ClpP mod: 3%; DT40 TDP1 no CPT: inconclusive; TDP1 block: 1%; DT40 TDP1 CPT: inconclusive

Results for O=C(CSc1ccccc1F)NC(=O)c1ccccc1Br ?
ClpP mod: 1%; DT40 TDP1 no CPT: -5%; TDP1 block: -1%; DT40 TDP1 CPT: 20%

What do the screens show for `O=C(O)[C@H]1CN(CCCP(=O)(O)O)CCN1`?
DT40 TDP1 no CPT: -6%; TDP1 block: 13%; DT40 TDP1 CPT: 23%

How did CC(O)(c1ccccc1)c1nc(-c2cc3ccccc3o2)cs1 (centres undefined) do in these assays?
ClpP mod: -3%; DT40 TDP1 no CPT: 13µM*; DT40 TDP1 CPT: 23µM*

Results for Cc1noc(C)c1NC(=O)N(C)C[C@H]1Oc2c(NC(=O)Nc3ccc(C(F)(F)F)cc3)cccc2C(=O)N([C@H](C)CO)C[C@@H]1C ?
ClpP mod: -5%; DT40 TDP1 no CPT: inconclusive; TDP1 block: 3%; DT40 TDP1 CPT: -2%

Results for Cc1cc(C(=O)O)c(C)n1-c1ccccc1 ?
ClpP mod: -3%; DT40 TDP1 no CPT: -15%; TDP1 block: 7%; DT40 TDP1 CPT: -14%

What do the screens show for `CCCCOc1ccc(C(=O)N2CCC(c3nc4ccccc4o3)CC2)cc1`?
ClpP mod: 1%; DT40 TDP1 no CPT: 13µM*; TDP1 block: 5%; DT40 TDP1 CPT: inconclusive

Results for CC(C)CN(CC(C)C)C(=O)CCCC(=O)N(CC(C)C)CC(C)C ?
ClpP mod: -4%; DT40 TDP1 no CPT: 16µM*; TDP1 block: -1%; DT40 TDP1 CPT: inconclusive

How did O=C(NCCCN1CCOCC1)c1cccc(NC(=O)c2ccccc2)c1 do in these assays?
ClpP mod: 1%; DT40 TDP1 no CPT: -1%; DT40 TDP1 CPT: 8%

What do the screens show for `O=c1[nH]c(CSc2ncccn2)nc2c1cnn2-c1ccccc1`?
ClpP mod: -5%; DT40 TDP1 no CPT: -20%; TDP1 block: 2%; DT40 TDP1 CPT: -26%

How did COc1ccc(CC(=O)N2CCN(c3ccccn3)CC2)cc1 do in these assays?
ClpP mod: 20µM*; DT40 TDP1 no CPT: -23%; TDP1 block: 2%; DT40 TDP1 CPT: -12%

Results for Cc1ccc(S(=O)(=O)N2CCN(c3nc(-c4ncccn4)nc4ccccc34)CC2)cc1 ?
ClpP mod: -2%; DT40 TDP1 no CPT: 11µM*; TDP1 block: 2%; DT40 TDP1 CPT: inconclusive

What do the screens show for `Cn1c(SCC(=O)Nc2nccs2)nnc1-c1ccc(S(=O)(=O)N2CCCC2)cc1`?
ClpP mod: -3%; DT40 TDP1 no CPT: -19%; TDP1 block: 7%; DT40 TDP1 CPT: -10%

What do the screens show for `COc1ccc(-n2nc3ccc(N)cc3n2)cc1Cl`?
ClpP mod: 3%; DT40 TDP1 no CPT: inconclusive; DT40 TDP1 CPT: -12%

Results for COc1ccc(OCc2cc(C(=O)NC(C)c3nc(C)cs3)no2)c(Cl)c1 (centres undefined) ?
ClpP mod: -1%; DT40 TDP1 no CPT: inconclusive; DT40 TDP1 CPT: inconclusive

What do the screens show for `O=C(c1cc(-c2ccccc2)on1)N1CCOc2ccc(CN3CCN(c4ccccn4)CC3)cc2C1`?
DT40 TDP1 no CPT: 1%; DT40 TDP1 CPT: 8%[9.04 µM]

How did COc1ccc(NC(=O)c2ccc(CN3CCc4ccccc4C3)cc2)c(OC)c1 do in these assays?
ClpP mod: 0%; DT40 TDP1 no CPT: inconclusive; DT40 TDP1 CPT: 23µM*

Results for C#CCOCCOCCOCCNc1nc(N2CCN(C(=O)CCCCCCCCCCNC(=O)[C@@H](CCSC)n3cc(CCO)nn3)CC2)nc(N2CCN(C(=O)CCCCCCCCCCNC(=O)[C@H]([C@@H](C)CC)n3cc(CCCCCN)nn3)CC2)n1 ?
ClpP mod: 2%; DT40 TDP1 no CPT: 16µM*; TDP1 block: 13%; DT40 TDP1 CPT: inconclusive

What do the screens show for `Cc1c(C)n2c3c(cccc13)CC2`?
DT40 TDP1 no CPT: -5%; TDP1 block: inconclusive; DT40 TDP1 CPT: 0%
